PubChem BioAssay (NCI)
This is part of a sample that, as a whole, favours compounds with a hit. Of some 79,000 tested, about 15% had one in any assay. No stated cut-off is given here; in the data, active means growth inhibition above about 70%; inactive means the rest.

Experiments:
[1] = NCI Yeast Anticancer Drug Screen. Data for the rad50 strain (AID 155);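 further: 0% = growth of vehicle-only cultures of the same strain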; settings: S. cerevisiae rad50 strain growth inhibition; at 50.0 µM; hits give high values
Procedure, shortened: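 Vehicle-treated cultures provide the reference for the growth inhibition reported for compound-exposed, repair-deficient yeast.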

[2] = NCI Yeast Anticancer Drug Screen. Data for the mec2-1 strain (AID 157); settings: S. cerevisiae mec2-1 strain, at 50.0 µM, hits give high values
Procedure, shortened: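 Mutant yeast (mec2-1) grown with compound; growth inhibition relative to vehicle control reported.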

[3] = NCI Yeast Anticancer Drug Screen. Data for the sgs1 mgt1 strain (AID 161);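 further: 0% = growth of cultures given vehicle only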; settings: S. cerevisiae sgs1 mgt1 strain, at 50.0 µM, hits give high values
Procedure, shortened: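 Percent growth inhibition was derived by comparing compound-exposed mutant yeast with vehicle-exposed cultures. The strain carries alterations in DNA damage repair.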

[4] = NCI Yeast Anticancer Drug Screen. Data for the cln2 rad14 strain (AID 165);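 further: 0% = growth equal to vehicle treated cultures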; settings: S. cerevisiae cln2 rad14 strain, at 50.0 µM, hits give high values
Procedure, shortened: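 Readout is yeast growth inhibition versus vehicle-treated controls, using a strain with cln2 and rad14 alterations exposed to compound.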

[5] = NCI Yeast Anticancer Drug Screen. Data for the mlh1 rad18 strain (AID 175); settings: S. cerevisiae mlh1 rad18 strain growth inhibition; at 50.0 µM; hits give high values
Procedure, shortened: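 Genetically defined yeast (DNA repair-deficient) exposed to compounds; growth inhibition determined relative to vehicle.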

[6] = NCI Yeast Anticancer Drug Screen. Data for the bub3 strain (AID 167); settings: S. cerevisiae bub3 mutant strain, at 50.0 µM, hits give high values
Procedure, shortened: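 Mutant yeast screening strain plus compound; vehicle-treated cultures serve as the 0% inhibition reference.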

Measured: growth inhibition

CC(=O)/C(N=Nc1ccc(S(=O)(=O)c2ccc(N=N/C(C(C)=O)=C(/C)O)cc2)cc1)=C(\C)O
inactive: [1] -27.2% | [2] -20.4% | [3] -9.8% | [4] 0.15% | [5] -14.9%

O=C(O)c1cccc(SS(=O)(=O)c2cccc(C(=O)O)c2)c1
inactive: [1] -18.4% | [2] -13.4% | [3] -10.1% | [4] 9.45% | [5] -7.45%

COc1ccccc1/C=N\NC(C)=O
inactive: [1] -9.9% | [2] 6.05% | [3] 5.35% | [4] 2.25% | [6] 6.05% | [5] -14.7%

N#CC1=CN(Cc2ccccc2)C(c2ccccc2)C=C1 (stereo not given)
inactive: [1] 23.2% | [2] -2.15% | [3] -3.9% | [4] 4.65% | [5] 27%

CNC(=O)OCc1c(COC(=O)NC)c(-c2ccc(SC)cc2)n(C)c1C
inactive: [1] 24.9% | [2] 8.4% | [3] 47.4% | [4] 0.1% | [5] 49.7%

CCC(CO)Nc1nc2c(Cl)cc(Cl)cc2c2ccccc12 (stereo not given)
inactive: [1] 11.1% | [2] 1.55% | [3] 18.4% | [4] -12.3% | [5] 41.2%

CC(=O)NCc1cc([N+](=O)[O-])ccc1O
inactive: [1] 11.6% | [2] 2.55% | [3] -0.8% | [4] -6.2% | [5] 5.05%

[O-][N+]1=C(c2ccccc2)C(c2ccccc2)C(c2ccccc2)O1 (stereo not given)
inactive: [1] -13.4% | [2] 1.05% | [3] -2.4% | [4] -6% | [5] 11.2%

CCCCCCNCc1cc(CNCCCCCC)c(O)c(CNCCCCCC)c1
inactive: [1] 4.5% | [2] 15.4% | [3] 18.4% | [4] -2.4% | [5] 29.6%

CCOC(=O)CCC(NC(=O)c1ccc([N+](=O)[O-])cc1)C(=O)OCC (stereo not given)
inactive: [1] 29.6% | [2] -32.3% | [3] -7.3% | [4] -86.5% | [5] 26.1%

CCOCCC(C)(OCC)OCC
inactive: [1] -11.8% | [2] -36.1% | [3] -7% | [4] 15.7% | [5] -5.3%

CCOC(=O)C12CCCC1(O)N(NC(=O)OC(C)(C)C)C(C)=C2C(=O)OC (stereo not given)
inactive: [1] -7.85% | [2] 15.1% | [3] -2.6% | [4] -43.2% | [5] -7.5%

O=[N+]([O-])c1ccc(/C=N\NC(=S)Nc2ccc3cn[nH]c3c2)cc1
inactive: [1] 19.9% | [2] 14.6% | [3] 7.6% | [4] -1.7% | [5] -9.65%

O=C(COc1ccccc1Cl)N1N=C(c2ccccc2)CC1(O)c1ccccc1 (stereo not given)
inactive: [1] -4.25% | [2] 10.1% | [3] 25% | [4] 8.35% | [5] 15.9%

C(/C=C/c1ccccc1)=Nc1ccc2c(c1)Cc1ccccc1-2
inactive: [1] 0.4% | [2] -0.35% | [3] -25.8% | [4] -27.9% | [6] -15.8% | [5] 9.9%

CCN(CC)CCOC(=O)c1ccc(NC(=O)OCCC(C)OC(=O)Nc2ccc(C(=O)OCCN(CC)CC)cc2)cc1 (stereo not given)
inactive: [1] -1.55% | [2] 1.2% | [3] -1.65% | [4] -4.4% | [6] -6.6% | [5] 11.9%

CCCCCCCCCCCCCCNC(=O)C(C)O (stereo not given)
inactive: [1] 2% | [2] -23.8% | [3] -15.7% | [4] -35.2% | [5] -2.2%

CCSc1cc(=O)n(C)c(=O)n1C
inactive: [1] 13.6% | [2] 7.15% | [3] 21.3% | [4] 4.55% | [5] -10.5%

COc1ccc(NC(=O)C(=O)NNC(=O)c2sc(NNC(C)=O)nc2C)c([N+](=O)[O-])c1
inactive: [1] 27.3% | [2] -10.7% | [3] 39.2% | [4] 8.4% | [5] 5.3%

CN1C(=O)c2ccccc2NC(=O)C12O[C@@H]2c1cccc(O)c1 (stereo not given in full)
inactive: [1] 9% | [2] -0.55% | [3] 11.2% | [4] 8.9% | [5] 8.05%

O=C(CBr)Nc1ccccc1[N+](=O)[O-]
inactive: [1] 8.3% | [2] -1.35% | [3] 5.8% | [4] 0.4% | [5] -5.4%

CC1=C(OCCCl)C2CC1C1C(=O)N(c3ccccc3)C(=O)C21 (stereo not given)
inactive: [1] -9.95% | [2] -29.1% | [3] -1.85% | [4] -0.4% | [5] -4.75%

CCOC(=O)c1n[nH]c(=S)[nH]c1=O
inactive: [1] -7.95% | [2] -1.8% | [3] -3.05% | [4] -16.9% | [5] -14.9%

Cc1cc(C)c(OCC(O)CO)c(C)c1 (stereo not given)
inactive: [1] 2.45% | [2] -26.1% | [3] 14.7% | [4] -10.1% | [5] -8.8%

COc1cc(C)n2nnnc2n1
inactive: [1] 9.5% | [2] -6.2% | [3] 0.2% | [4] -15.8% | [5] -9.4%

OCC(O)C(O)C(O)C(Sc1ccccc1)Sc1ccccc1 (stereo not given)
inactive: [1] 7.15% | [2] 11.8% | [3] 7.4% | [4] 8.3% | [5] 16.8%

Cc1cccc(Cl)c1NC(=O)N(C)c1ccccc1
inactive: [1] 8.95% | [2] -11.9% | [3] 14.2% | [4] 23.4% | [5] 11.7%

CC1(C)O[C@H]2Cn3c(c(C#N)c4ccccc43)[C@H]2O1
inactive: [1] 11.2% | [2] -38.4% | [3] 15.8% | [4] -11.1% | [6] 42.1% | [5] -21.2%

COc1ccc(C(=O)c2ccc(C(=O)O)cc2)c(OC)c1
inactive: [1] -5.4% | [2] -17.5% | [3] -14.6% | [4] -48.6% | [6] 5.95% | [5] -27.6%

CC(=O)c1c(O)cccc1O
inactive: [1] -11.8% | [2] -13.8% | [3] -1.75% | [4] 8.7% | [5] -3.75%

Cc1ccc(N2C(=O)CC3(CCCC3)C2=O)cc1Cl
inactive: [1] 14.6% | [2] -2% | [3] -6.05% | [4] 5.95% | [5] 21.6%

CCOCC/C(=N\Nc1ccc([N+](=O)[O-])cc1[N+](=O)[O-])c1ccccc1
inactive: [1] 19.8% | [2] 5.85% | [3] 11.2% | [4] 19.6% | [5] 9.55%

O=c1[nH]c2ccccc2nc1/C=C(\O)c1ccc([N+](=O)[O-])cc1
inactive: [1] 1.55% | [2] -10.6% | [3] -21.6% | [4] 25.7% | [5] 1.6%

COc1ccc(Cl)cc1NC(=O)Oc1cc2ccccc2cc1C(=O)Nc1ccccc1
inactive: [1] -9.4% | [2] -8.05% | [3] -21.4% | [4] -25.1% | [5] -13.8%

CSc1nc(C)cc(N(C)c2ccccc2)n1
inactive: [1] -5.9% | [2] 0.25% | [3] 8.85% | [4] -8.9% | [5] 14.6%

CN(CCN(C)C(=O)CCOS(C)(=O)=O)C(=O)CCOS(C)(=O)=O
inactive: [1] -3.95% | [2] -3.05% | [3] -18.4% | [4] 0% | [5] -51.5%

CN(C)c1ccc(/C=C(\C#N)c2cccc(Br)c2)cc1
inactive: [1] -2.45% | [2] -7.3% | [3] 3.1% | [6] 12.1% | [5] -0.05%

COc1ccc(C(C)=O)c(O)c1OC
inactive: [1] -3.3% | [2] 4.7% | [3] 9.1% | [4] -3.35% | [5] 3%

COC(=O)C1(Cc2ccc3c(c2)CCC3)Cc2ccccc2C1
inactive: [1] -9.5% | [2] -25.5% | [3] -6.1% | [6] 29.9% | [5] -9.2%

COP(=O)(CC(=O)C1OC(C)(C)OC1C(O)COCc1ccccc1)OC (stereo not given)
inactive: [1] -21.3% | [2] 22.9% | [3] 22.9% | [6] 14.6% | [5] 5.85%

CCCCCC[C@H](C/C=C\CCCCCCCC(=O)OCCCC)OC(C)=O
inactive: [1] -14.7% | [2] 0.2% | [3] -10.2% | [6] -29.4% | [5] -8.8%

O=C(NCCc1c[nH]c2ccccc12)C1CCCCC1
inactive: [1] -3.65% | [2] -5.45% | [3] 7.85% | [6] 14.1% | [5] -10.1%

CN(C)CC(O)CO (stereo not given)
inactive: [1] 38.5% | [2] -4% | [3] -6.5% | [6] 21.7% | [5] 22%

N#CCC1(O)c2ccccc2-c2ccccc21
inactive: [1] -11.9% | [2] 7.45% | [3] 8% | [6] 1.4% | [5] 9.9%

COc1ccccc1NC(=O)CCl
inactive: [1] 17.8% | [2] 24.9% | [3] 24.4% | [6] 28.5% | [5] 36.2%

CCCCCCCCCCCC(=O)CC(=O)c1c(O)cccc1O
inactive: [1] 1.35% | [2] -11.6% | [3] 6.45% | [6] 20.7% | [5] -12.2%

Cc1cccc(C[N+](C)(C)CCO)c1C
inactive: [1] -0.5% | [2] -13.2% | [3] 3.4% | [6] 3.45% | [5] -20.6%
